From PubChem BioAssay (EPA / NIEHS)
Records with an inconclusive call do not appear. Calls of active or inactive are those of the source. Rule for the calls, unless noted: active = hit-call score of the fitted dose curve at least 0.9, where 1 is the maximum; inconclusive = response in the unintended direction; inactive = score below 0.9.

Molecular target: PGR (gene 5241) (UniProt P06401)
Experiment: TOX21_PR_BLA_Followup_Antagonist_ratio: Tox21 HEK293 Progesterone Receptor (PR) Antagonism Beta-lactamase Follow-Up Assay, Ratio (AID 2283934);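 note: PR-UAS-bla HEK293T cells stimulated with 1 nM R5020 agonist for 16 hr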
Procedure, shortened: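 Readout is the blue/green (ch2/ch1) substrate cleavage ratio after 2 hours at room temperature, following 16 hr co-treatment of PR-bla HEK293T cells with compound and 1nM promegestone. Multiplexed CellTiter-Glo viability flags cytotoxicity; DMSO baseline.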

PGR (gene 5241), sequence (P06401 whole entry, looked up): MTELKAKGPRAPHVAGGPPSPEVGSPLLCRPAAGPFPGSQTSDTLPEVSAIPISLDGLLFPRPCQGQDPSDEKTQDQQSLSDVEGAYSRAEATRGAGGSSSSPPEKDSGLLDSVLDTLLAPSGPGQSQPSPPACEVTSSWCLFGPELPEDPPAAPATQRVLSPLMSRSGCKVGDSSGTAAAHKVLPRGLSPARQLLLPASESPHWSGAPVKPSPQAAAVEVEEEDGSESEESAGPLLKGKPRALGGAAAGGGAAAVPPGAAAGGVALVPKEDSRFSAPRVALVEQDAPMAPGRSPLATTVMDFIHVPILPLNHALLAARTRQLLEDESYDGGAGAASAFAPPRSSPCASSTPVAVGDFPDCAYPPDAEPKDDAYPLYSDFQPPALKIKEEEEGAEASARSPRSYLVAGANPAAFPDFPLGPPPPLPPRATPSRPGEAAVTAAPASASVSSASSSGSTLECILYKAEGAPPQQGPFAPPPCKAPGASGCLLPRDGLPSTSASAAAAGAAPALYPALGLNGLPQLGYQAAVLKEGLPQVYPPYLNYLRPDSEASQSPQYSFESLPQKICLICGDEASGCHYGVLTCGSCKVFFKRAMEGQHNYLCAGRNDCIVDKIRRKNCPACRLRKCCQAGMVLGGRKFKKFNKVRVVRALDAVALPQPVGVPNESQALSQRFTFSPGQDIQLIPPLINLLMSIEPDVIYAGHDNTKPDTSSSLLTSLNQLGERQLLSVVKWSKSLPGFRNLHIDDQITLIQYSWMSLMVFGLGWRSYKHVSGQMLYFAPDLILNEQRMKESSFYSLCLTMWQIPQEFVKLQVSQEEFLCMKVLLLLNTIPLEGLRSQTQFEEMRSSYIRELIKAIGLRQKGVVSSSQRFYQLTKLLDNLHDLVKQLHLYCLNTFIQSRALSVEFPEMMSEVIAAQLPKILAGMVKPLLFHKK

Compound	outcome	AC50
C[C@@H]1C[C@H]2[C@@H]3CCC4=CC(=O)C=C[C@]4(C)[C@@]3(F)[C@@H](O)C[C@]2(C)[C@@]1(O)C(=O)COP(=O)(O)O	inactive	–
CC[C@H](c1ccc(O)cc1)[C@@H](CC)c1ccc(O)cc1	–	9.17 µM (active)
c1ccc2cc3c(ccc4ccccc43)cc2c1	–	21.8 µM (active)

System: not listed separately
Experiment: TOX21_PR_BLA_Followup_Agonist_viability: Viability Assessment in the Tox21 HEK293 Progesterone Receptor (PR) Agonism Beta-lactamase Follow-Up Assay (AID 2283935);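 note: signal loss means lower viability so actives are cytotoxic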
Procedure, shortened: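 Run multiplexed with the beta-lactamase FRET read, this endpoint measures ATP by CellTiter-Glo luminescence (30 min, room temperature). PR-UAS-bla HEK293T cells received compound 6 hr after plating and were then incubated 16 hr at 37C in 2% stripped serum.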

Compound	outcome
C[C@@H]1C[C@H]2[C@@H]3CCC4=CC(=O)C=C[C@]4(C)[C@@]3(F)[C@@H](O)C[C@]2(C)[C@@]1(O)C(=O)COP(=O)(O)O	inactive
CC[C@H](c1ccc(O)cc1)[C@@H](CC)c1ccc(O)cc1	inactive
c1ccc2cc3c(ccc4ccccc43)cc2c1	inactive

System: not listed separately
Experiment: TOX21_PR_BLA_Followup_Antagonist_viability: Viability Assessment in the Tox21 HEK293 Progesterone Receptor (PR) Antagonism Beta-lactamase Follow-Up Assay (AID 2283936);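 note: cells exposed to compound with R5020 agonist for 16 h; hits lower the luminescence signal meaning cytotoxicity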
Procedure, shortened: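 PR-UAS-bla HEK293T cells in medium with 2% charcoal-stripped FBS were treated with compounds plus R5020 for 16 hr at 37C. After the beta-lactamase read, CellTiter-Glo was added to the same wells and luminescence read after 30 min at room temperature.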

Compound	outcome
C[C@@H]1C[C@H]2[C@@H]3CCC4=CC(=O)C=C[C@]4(C)[C@@]3(F)[C@@H](O)C[C@]2(C)[C@@]1(O)C(=O)COP(=O)(O)O	inactive
CC[C@H](c1ccc(O)cc1)[C@@H](CC)c1ccc(O)cc1	inactive
c1ccc2cc3c(ccc4ccccc43)cc2c1	inactive

System: not listed separately
Experiment: CCTE_Harrill_HTTr_Viability_DMEM_6hr: (Pilot) CCTE's 6-hour Cell Viability Assessment for the High-Throughput Transcriptomics (HTTr) Platform, in MCF-7 cells cultured in DMEM + 10% fetal bovine serum, Harrill Lab (AID 2283973; active = hit-call score of the fitted dose curve at least 0.9, where 1 is the maximum; inactive = score below 0.9)
Procedure, shortened: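 Propidium iodide uptake imaged by high-content analysis after six hours of chemical treatment in an eight-concentration series. Cells: MCF-7 grown in DMEM with 10% fetal bovine serum; DMSO as baseline.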

Compound	AC50	outcome
CCC(=C(c1ccc(O)cc1)c1ccc(OCCN(C)C)cc1)c1ccccc1	79 µM (active)	–
Cc1oc(-c2ccccc2)nc1CCOc1ccc(C[C@H](Nc2ccccc2C(=O)c2ccccc2)C(=O)O)cc1	–	inactive
O=C(O)Cc1cc(I)c(Oc2cc(I)c(O)c(I)c2)c(I)c1	–	inactive
